Growth data for nine compounds are collected here from PubChem BioAssay (NCI).

Each structure is given as a SMILES string. This is part of a sample that, as a whole, favours compounds with a hit. Of some 83,000 tested, about 20% had one in any assay.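 Negative percent growth values reflect cell death: -40 means 40% of the cells present at the start died, and -100 means all died.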 Values without a mark were called inactive. Active and inactive are the calls of the source. The calls were made as follows: active = growth percent below 10; inactive = the rest.

Common to all, as to assay: NCI-60 one-dose screen, 48 h (100 = growth as untreated, 0 = no growth, -100 = all killed)
Common to all, as to details: 10 µM

For assay [1], the system named is K-562 leukemia.
Assay [2] has as its system MALME-3M melanoma.
Assay [3] has as its system MDA-MB-231 breast.
The subject of assay [4] is RXF 393 renal.
For assay [5], the system named is SF-268 CNS.
Assay [6] concerns SF-295 CNS.
Assay [7] relates to SF-539 CNS.
For assay [8], the system named is M14 melanoma.
For assay [9], the system named is HCT-15 colon.
Assay [10] has as its system UACC-257 melanoma.

As to `CC(C)=CCc1cc(O)cc2c1OC(C=C(C)C)C1=C2C(=O)C2=C(NCCS2(=O)=O)C1=O` (stereo unspecified), the growth in assay [1] is 2.31% (active); in [2] it was -92.9% (active); in assay [3] it was -8.67% (active); in assay [4], -2.85% (active); in assay [5] it was -1.83% (active); in assay [6], 45.9%. For the same compound, the growth in assay [7] was -50.5% (active); in assay [8], -87.2% (active); in [9], 28.4%.
As for `Cc1cc(Nc2ccc(Cl)cc2)nc(NCCCNc2ccnc3cc(Cl)ccc23)n1`, the growth was -53.8% (active) in assay [1]; -82.2% (active) in assay [2]; -88.2% (active) in assay [3]; -91.9% (active) in [4]; -66.5% (active) in assay [5]; -68.2% (active) in assay [6]. Moreover, the growth in assay [7] is -100% (active); in assay [8], -87.5% (active); in [9] it was -54.3% (active).
Take `Cc1cc(N(CCCNc2ccnc3cc(Cl)ccc23)Cc2cccs2)nc(Cl)n1`: the growth in [1] was 0.837% (active); in assay [2], 37.9%; in assay [3], 46.6%; in assay [4] it was 46.2%; in assay [5], 61.9%; in [6], 36%. Further, the growth in assay [7] was 56.3%; in assay [8] it was 22.9%; in assay [9], 24.3%.
Consider `COc1ccc(-c2nnc(-c3c(-c4ccccc4)nc4ncccn34)o2)cc1OC`, for which the growth is 88.8% in assay [1]; 121% in [2]; 91.3% in [3]; 98.3% in assay [4]; 101% in assay [6]; 94.5% in [7]. Moreover, the growth in assay [10] is 96.7%; in [8] it was 119%; in assay [9] it was 100%.
On to `Oc1[nH]c2cc(Cl)ccc2c1/C=c1/ccc2c(c1)N=C(c1cc(F)cc(F)c1)N=2`, for which the growth in assay [1] is 10.3%; in assay [2], 51.4%; in [3], 66.7%; in [4], 1.45% (active); in assay [6] it was 13.5%; in [7] it was 3.76% (active). In addition, the growth in assay [10] is 55.6%; in assay [8], -9.94% (active); in [9], 37.3%.
As to `Cc1ccc(C(=O)Nc2cccc(F)c2)cc1NC(=O)C1(c2ncnc3[nH]ccc23)CC1`, the growth in assay [1] is 6.39% (active); in assay [2], 35%; in assay [3], 54.8%; in assay [4], 91.5%; in [5], 95.2%; in [6] it was 89.3%. In addition, the results for the growth in assay [7], in assay [8] and in assay [9] were 73%, 60% and 88.8%, respectively.
Turning to `Clc1ccc(Nc2ccnc(NCCCNc3ccnc4cc(Cl)ccc34)n2)cc1`, the growth was -56.9% (active) in assay [1]; -81% (active) in assay [2]; -86% (active) in assay [3]; -89.3% (active) in assay [4]; -75.8% (active) in assay [5]; -81.1% (active) in assay [6]. Besides, the growth is -96.8% (active) in assay [7], -80% (active) in assay [8] and -60.6% (active) in [9].
As to `COc1cc(-c2nnc(-c3c(-c4ccc(F)cc4)nc4ccccn34)o2)cc(OC)c1OC`, the growth in assay [1] is 98.8%; in assay [2], 105%; in assay [3] it was 64.6%; in assay [4], 66.9%; in assay [6], 74.6%; in assay [7] it was 26.4%. Besides, the growth in assay [10] is 92.1%; in [8] it was 104%; in [9], 90.6%.
In the case of `COc1cc(-c2nc(-c3nnc(-c4ccc(F)c(Cl)c4)o3)c3ccccn23)cc(OC)c1OC`, the growth in [1] was 52.6%; in [2] it was 13.4%; in assay [3], 57.3%; in [4] it was 40.4%; in assay [6], 37.3%; in assay [7], 37%. The growth in assay [10] was 40.3%; in assay [8], 70%; in assay [9], 55.4%.
